In PubChem BioAssay (NCI):
About 79,000 compounds went through this panel and 15% of them were active in at least one assay; those are over-represented in the sample as a whole. Calls of active or inactive are those of the source. Rule as the data show it: active = growth inhibition above about 70%; inactive = the rest.

Key:
[1] = NCI Yeast Anticancer Drug Screen. Data for the rad52 strain (AID 147);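 also: 0% = growth of vehicle-treated control cultures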; settings: S. cerevisiae rad52 mutant growth inhibition, stronger effect = higher value
In short: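 Inhibition of yeast growth, referenced to vehicle controls, was the measured output for a strain with defective DNA damage repair.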

[2] = NCI Yeast Anticancer Drug Screen. Data for the wt1 strain (AID 149);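 also: 0% = growth of vehicle-treated wt1 cultures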; settings: S. cerevisiae wt1 strain (SPY 50644) growth inhibition, stronger effect = higher value
In short: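 wt1 strain grown with compound or vehicle; inhibition taken from the growth difference.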

[3] = NCI Yeast Anticancer Drug Screen. Data for the rad50EPP+ strain (AID 151);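 also: 0% = growth of vehicle-treated control cultures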; settings: S. cerevisiae rad50 mutant strain, stronger effect = higher value
In short: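 Genetically defined yeast (rad50EPP+, DNA damage repair alteration) is grown with compound, and inhibition of growth is expressed relative to vehicle-treated controls.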

[4] = NCI Yeast Anticancer Drug Screen. Data for the mgt1 strain (AID 153); settings: S. cerevisiae mgt1 mutant growth inhibition, stronger effect = higher value
In short: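 In the mgt1 strain, test compounds were added and growth inhibition was determined relative to vehicle-treated controls.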

[5] = NCI Yeast Anticancer Drug Screen. Data for the rad50 strain (AID 155);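 also: 0% = growth of vehicle-only cultures of the same strain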; settings: S. cerevisiae rad50 strain growth inhibition, stronger effect = higher value
In short: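 DNA repair mutant yeast, compound exposure, growth read-out; inhibition is taken relative to vehicle.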

[6] = NCI Yeast Anticancer Drug Screen. Data for the mec2-1 strain (AID 157); settings: S. cerevisiae mec2-1 strain, stronger effect = higher value
In short: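 Each compound was tested on mec2-1 yeast, a strain altered in DNA damage repair or cell cycle control. Growth inhibition is reported relative to vehicle.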

[7] = NCI Yeast Anticancer Drug Screen. Data for the sgs1 mgt1 strain (AID 161);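 also: 0% = growth of cultures given vehicle only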; settings: S. cerevisiae sgs1 mgt1 strain, stronger effect = higher value
In short: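 Test agents were incubated with a DNA-repair-mutant yeast strain. Growth was then read and compared against vehicle-treated controls.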

[8] = NCI Yeast Anticancer Drug Screen. Data for the CLN2oe strain (AID 163);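 also: 0% = growth of vehicle-only control cultures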; settings: S. cerevisiae CLN2oe strain, stronger effect = higher value
In short: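 First, the altered yeast strain was treated with each compound; second, its growth was measured; finally, inhibition was derived by comparison with vehicle controls.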

[9] = NCI Yeast Anticancer Drug Screen. Data for the bub3 strain (AID 167); settings: S. cerevisiae bub3 mutant strain, stronger effect = higher value
In short: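 In this screen, a yeast mutant lacking normal mitotic checkpoint function is challenged with compound. Relative growth versus vehicle gives the inhibition value.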

[10] = NCI Yeast Anticancer Drug Screen. Data for the wt2 strain (AID 169);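 also: 0% = growth of vehicle-treated yeast cultures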; settings: S. cerevisiae wt2 strain growth inhibition, stronger effect = higher value
In short: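 The panel's yeast strains carry defined changes in DNA repair or cell cycle genes. Each strain is grown with compound, and growth loss is scored relative to vehicle.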

[11] = NCI Yeast Anticancer Drug Screen. Data for the mlh1 strain (AID 171);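 also: 0% = growth of vehicle-treated control cultures of the same strain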; settings: S. cerevisiae mlh1 strain growth inhibition, stronger effect = higher value
In short: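 Inhibition values reflect reduced yeast growth in the presence of compound, referenced to vehicle controls, using a strain chosen for its alteration in DNA repair or cell cycle control.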

[12] = NCI Yeast Anticancer Drug Screen. Data for the sgs1 strain (AID 173);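 also: 0% = growth of vehicle-only control cultures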; settings: S. cerevisiae sgs1 mutant, stronger effect = higher value
In short: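 Vehicle-treated cultures served as reference for growth inhibition of a yeast strain altered in DNA damage repair or cell cycle control after compound exposure.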

[13] = NCI Yeast Anticancer Drug Screen. Data for the mlh1 rad18 strain (AID 175); settings: S. cerevisiae mlh1 rad18 strain growth inhibition, stronger effect = higher value
In short: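 Inhibition values reflect reduced growth of mutant yeast versus vehicle-treated controls following compound exposure; the mutations affect DNA damage repair.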

[14] = NCI Yeast Anticancer Drug Screen. Data for the rad18 strain (AID 177); settings: S. cerevisiae rad18 mutant growth inhibition, stronger effect = higher value
In short: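 Steps: expose repair-mutant yeast to compound; measure growth; express as inhibition relative to vehicle control.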

[15] = at 5.0 µM (retest, dose inferred, filed as 0.5)
[16] = at 50.0 µM (retest, dose inferred, filed as 5.0)

Measured: growth inhibition

COC(=O)C1(C)CCc2c(ccc3ccccc23)C1=O (stereo not given)
active: [9]; [16] 78% | [9]; at 50.0 µM 81% | [9]; at 100.0 µM 75% | [10]; at 100.0 µM 80%
inactive: [1]; at 1.2 µM -1% | [1]; at 3.7 µM 4% | [1]; at 11.0 µM 12% | [1]; at 33.0 µM 4% | [1]; at 100.0 µM 44% | [2]; at 1.2 µM 0% | [2]; at 3.7 µM -2% | [2]; at 11.0 µM -3% | [2]; at 33.0 µM -2% | [2]; at 100.0 µM -13% | [3]; at 1.2 µM -1% | [3]; at 3.7 µM 13% | [3]; at 11.0 µM 28% | [3]; at 33.0 µM 23% | [3]; at 100.0 µM 49% | [4]; at 1.2 µM -1% | [4]; at 3.7 µM 0% | [4]; at 11.0 µM -1% | [4]; at 33.0 µM -2% | [4]; at 100.0 µM 30% | [5]; at 1.2 µM -1% | [5]; at 3.7 µM 6% | [5]; [15] -13% | [5]; at 11.0 µM 13% | [5]; at 33.0 µM -87% | [5]; [16] 29% | [5]; at 50.0 µM 39.9% | [5]; at 100.0 µM 42% | [6]; at 1.2 µM 1% | [6]; at 3.7 µM -1% | [6]; [15] -14% | [6]; at 11.0 µM -2% | [6]; at 33.0 µM 0% | [6]; [16] -17% | [6]; at 50.0 µM 27.1% | [6]; at 100.0 µM 13% | [7]; [15] -5% | [7]; [16] 47% | [7]; at 50.0 µM 64.3% | [8]; at 1.2 µM -4% | [8]; at 3.7 µM 4% | [8]; at 11.0 µM 6% | [8]; at 33.0 µM 11% | [8]; at 100.0 µM 15% | [9]; at 1.2 µM 37% | [9]; at 3.7 µM 49% | [9]; [15] 40% | [9]; at 11.0 µM 57% | [9]; at 33.0 µM 65% | [10]; at 1.2 µM -5% | [10]; at 3.7 µM -2% | [10]; at 11.0 µM 9% | [10]; at 33.0 µM -5% | [11]; at 1.2 µM -2% | [11]; at 3.7 µM 2% | [11]; at 11.0 µM 7% | [11]; at 33.0 µM 5% | [11]; at 100.0 µM 32% | [12]; at 1.2 µM -14% | [12]; at 3.7 µM 3% | [12]; at 11.0 µM 16% | [12]; at 33.0 µM 34% | [12]; at 100.0 µM 67% | [13]; [15] -11% | [13]; [16] 57% | [13]; at 50.0 µM 26.5% | [14]; at 1.2 µM -5% | [14]; at 3.7 µM 6% | [14]; at 11.0 µM 10% | [14]; at 33.0 µM 7% | [14]; at 100.0 µM 53%
